Laboratory results reported in PubChem BioAssay AID1159580 (chemical genetic matrix, 2015).
About 2,000 (36%) of roughly 5,500 compounds were called active. Roughly 18% stayed inconclusive and do not appear here. Rule as the data show it: active = normalized growth mostly below about 0.91 (no sharp cut-off); inconclusive = no clear call, values can overlap the other calls; inactive = mostly above about 0.92. This is one part of the list.

Test: chemical genetic growth profiling, strain panel (AID 1159580);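 also: tested at 20 µM; growth read once vehicle control cultures reached saturation at 30 °C; 1 = growth at the plate median or of vehicle wells; lower values mean less growth of the strain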
Details: growth OD

Measured: normalized growth

CC1=C(C(=O)O)N2C(=O)[C@@H](NC(=O)[C@H](N)C3=CCC=CC3)C2SC1 (some centres not stated)
inactive: S. cerevisiae deletion strains, locus YJR066W, strain TOR1, hits give low values 0.974 | S. cerevisiae deletion strains, locus YKL009W, strain mrt4, hits give low values 1 | S. cerevisiae deletion strains, locus YKL068W, hits give low values 0.979 | S. cerevisiae deletion strains, locus YKL085W, strain MDH1 (second series), hits give low values 0.978 | S. cerevisiae deletion strains, locus YKL085W, strain MDH1, hits give low values 0.978 | S. cerevisiae deletion strains, locus YKL160W, strain elf1, hits give low values 1 | S. cerevisiae deletion strains, locus YKR001C, strain vps1, hits give low values 0.994 | S. cerevisiae deletion strains, locus YKR026C, strain gcn3, hits give low values 1.02 | S. cerevisiae deletion strains, locus YKR091W, strain srl3, hits give low values 1.01 | S. cerevisiae deletion strains, locus YLL001W, strain dnm1, hits give low values 0.998 | S. cerevisiae deletion strains, locus YLL026W, hits give low values 1.02 | S. cerevisiae deletion strains, locus YLL041C, strain sdh2, hits give low values 1.02 | S. cerevisiae deletion strains, locus YLR027C, strain aat2, hits give low values 1.02 | S. cerevisiae deletion strains, locus YLR039C, strain RIC1, hits give low values 0.983 | S. cerevisiae deletion strains, locus YLR058C, strain SHM2, hits give low values 0.974 | S. cerevisiae deletion strains, locus YLR102C, strain apc9, hits give low values 1 | S. cerevisiae deletion strains, locus YLR113W, strain HOG1, hits give low values 0.968 | S. cerevisiae deletion strains, locus YLR221C, strain rsa3, hits give low values 1.02 | S. cerevisiae deletion strains, locus YLR258W, strain gsy2, hits give low values 1.03 | S. cerevisiae deletion strains, locus YLR262C, strain YPT6 (second series), hits give low values 1.04 | S. cerevisiae deletion strains, locus YLR262C, strain YPT6, hits give low values 0.924 | S. cerevisiae deletion strains, locus YLR268W, strain sec22, hits give low values 1 | S. cerevisiae deletion strains, locus YLR320W, strain mms22, hits give low values 1.01 | S. cerevisiae deletion strains, locus YLR330W, strain CHS5, hits give low values 0.986 | S. cerevisiae deletion strains, locus YLR342W, strain FKS1 (second series), hits give low values 1.03 | S. cerevisiae deletion strains, locus YLR342W, strain FKS1, hits give low values 1.01 | S. cerevisiae deletion strains, locus YLR357W, strain rsc2, hits give low values 1.04 | S. cerevisiae deletion strains, locus YLR370C, strain arc18, hits give low values 1.03 | S. cerevisiae deletion strains, locus YLR371W, strain rom2, hits give low values 0.999 | S. cerevisiae deletion strains, locus YLR384C, strain iki3, hits give low values 1.02 | S. cerevisiae deletion strains, locus YLR418C, strain cdc73, hits give low values 1.01 | S. cerevisiae deletion strains, locus YML016C, strain PPZ1, hits give low values 0.986 | S. cerevisiae deletion strains, locus YML032C, strain rad52, hits give low values 0.995 | S. cerevisiae deletion strains, locus YML120C, strain ndi1, hits give low values 1.02 | S. cerevisiae deletion strains, locus YML124C, strain tub3, hits give low values 0.995 | S. cerevisiae deletion strains, locus YMR058W, strain fet3, hits give low values 1.02 | S. cerevisiae deletion strains, locus YMR078C, strain ctf18, hits give low values 0.994 | S. cerevisiae deletion strains, locus YMR125W, strain sto1, hits give low values 0.996 | S. cerevisiae deletion strains, locus YMR129W, hits give low values 1.02 | S. cerevisiae deletion strains, locus YMR205C, strain PFK2, hits give low values 1.04 | S. cerevisiae deletion strains, locus YMR223W, strain ubp8, hits give low values 1.01 | S. cerevisiae deletion strains, locus YMR231W, strain pep5, hits give low values 1 | S. cerevisiae deletion strains, locus YMR263W, strain SAP30, hits give low values 1 | S. cerevisiae deletion strains, locus YMR307W, strain GAS1, hits give low values 0.933 | S. cerevisiae deletion strains, locus YNL067W, strain RPL9B, hits give low values 1.02 | S. cerevisiae deletion strains, locus YNL071W, strain lat1, hits give low values 1.02 | S. cerevisiae deletion strains, locus YNL153C, strain GIM3, hits give low values 1.02 | S. cerevisiae deletion strains, locus YNL183C, strain NPR1, hits give low values 0.933 | S. cerevisiae deletion strains, locus YNL209W, strain ssb2, hits give low values 1.03 | S. cerevisiae deletion strains, locus YNL233W, strain BNI4, hits give low values 1.03 | S. cerevisiae deletion strains, locus YNL248C, strain rpa49, hits give low values 1.05 | S. cerevisiae deletion strains, locus YNL250W, strain rad50, hits give low values 1 | S. cerevisiae deletion strains, locus YNL271C, strain bni1, hits give low values 1 | S. cerevisiae deletion strains, locus YNL298W, strain CLA4, hits give low values 0.999 | S. cerevisiae deletion strains, locus YNL307C, strain MCK1, hits give low values 0.995 | S. cerevisiae deletion strains, locus YNL322C, strain KRE1 (second series), hits give low values 1.01 | S. cerevisiae deletion strains, locus YNR049C, strain mso1, hits give low values 1.02 | S. cerevisiae deletion strains, locus YNR052C, strain pop2, hits give low values 0.996 | S. cerevisiae deletion strains, locus YOL012C, strain htz1 0.951 | S. cerevisiae deletion strains, locus YOL147C, strain pex11, hits give low values 0.997 | S. cerevisiae deletion strains, locus YOR001W, strain rrp6, hits give low values 1.02 | S. cerevisiae deletion strains, locus YOR061W, strain CKA2, hits give low values 0.968 | S. cerevisiae deletion strains, locus YOR069W, strain VPS5, hits give low values 0.976 | S. cerevisiae deletion strains, locus YOR070C, strain gyp1, hits give low values 1.02 | S. cerevisiae deletion strains, locus YOR080W, strain dia2, hits give low values 1.03 | S. cerevisiae deletion strains, locus YOR083W, strain WHI5, hits give low values 0.993 | S. cerevisiae deletion strains, locus YOR106W, strain vam3, hits give low values 1.04 | S. cerevisiae deletion strains, locus YOR136W, strain idh2, hits give low values 0.984 | S. cerevisiae deletion strains, locus YOR144C, strain elg1, hits give low values 0.995 | S. cerevisiae deletion strains, locus YOR184W, strain ser1, hits give low values 0.992 | S. cerevisiae deletion strains, locus YOR231W, strain MKK1, hits give low values 0.979 | S. cerevisiae deletion strains, locus YOR265W, strain rbl2, hits give low values 1.02 | S. cerevisiae deletion strains, locus YOR270C, strain vph1, hits give low values 1.07 | S. cerevisiae deletion strains, locus YOR290C, strain snf2, hits give low values 1.02 | S. cerevisiae deletion strains, locus YOR316C, strain cot1, hits give low values 0.991 | S. cerevisiae deletion strains, locus YPL051W, strain arl3, hits give low values 1.01 | S. cerevisiae deletion strains, locus YPL078C, strain atp4, hits give low values 1.02 | S. cerevisiae deletion strains, locus YPL106C, strain sse1, hits give low values 1.03 | S. cerevisiae deletion strains, locus YPL240C, strain hsp82, hits give low values 1.01 | S. cerevisiae deletion strains, locus YPL241C, strain CIN2, hits give low values 0.989 | S. cerevisiae deletion strains, locus YPL256C, strain CLN2, hits give low values 0.956 | S. cerevisiae deletion strains, locus YPR119W, strain clb2, hits give low values 0.995 | S. cerevisiae deletion strains, locus YPR141C, strain kar3, hits give low values 0.988 | S. cerevisiae deletion strains, locus YPR163C, strain tif3, hits give low values 0.995 | S. cerevisiae deletion strains, locus YPR167C, strain met16, hits give low values 0.998 | S. cerevisiae deletion strains, strain wtn01, hits give low values 1.04 | S. cerevisiae strains, strain wild type, hits give low values 0.985
